Screens deposited in PubChem BioAssay by several laboratories.
In the library only some 1.8% were active in any assay of this set; here they are far more common.
LANA-H2B inh = blocks KSHV LANA binding to histone H2A/H2B; inhibition, % (no concentration beside the values); AID 2629; actives 0.6% (n = 320,000); cell-free LANA-H2A/H2B peptide, fluorescence polarization; Q9QR71; in the data active = inhibition mostly above about 10%, no sharp cut-off; inactive = mostly below about 6.7%
Target sequence (Q9QR71 whole entry, looked up): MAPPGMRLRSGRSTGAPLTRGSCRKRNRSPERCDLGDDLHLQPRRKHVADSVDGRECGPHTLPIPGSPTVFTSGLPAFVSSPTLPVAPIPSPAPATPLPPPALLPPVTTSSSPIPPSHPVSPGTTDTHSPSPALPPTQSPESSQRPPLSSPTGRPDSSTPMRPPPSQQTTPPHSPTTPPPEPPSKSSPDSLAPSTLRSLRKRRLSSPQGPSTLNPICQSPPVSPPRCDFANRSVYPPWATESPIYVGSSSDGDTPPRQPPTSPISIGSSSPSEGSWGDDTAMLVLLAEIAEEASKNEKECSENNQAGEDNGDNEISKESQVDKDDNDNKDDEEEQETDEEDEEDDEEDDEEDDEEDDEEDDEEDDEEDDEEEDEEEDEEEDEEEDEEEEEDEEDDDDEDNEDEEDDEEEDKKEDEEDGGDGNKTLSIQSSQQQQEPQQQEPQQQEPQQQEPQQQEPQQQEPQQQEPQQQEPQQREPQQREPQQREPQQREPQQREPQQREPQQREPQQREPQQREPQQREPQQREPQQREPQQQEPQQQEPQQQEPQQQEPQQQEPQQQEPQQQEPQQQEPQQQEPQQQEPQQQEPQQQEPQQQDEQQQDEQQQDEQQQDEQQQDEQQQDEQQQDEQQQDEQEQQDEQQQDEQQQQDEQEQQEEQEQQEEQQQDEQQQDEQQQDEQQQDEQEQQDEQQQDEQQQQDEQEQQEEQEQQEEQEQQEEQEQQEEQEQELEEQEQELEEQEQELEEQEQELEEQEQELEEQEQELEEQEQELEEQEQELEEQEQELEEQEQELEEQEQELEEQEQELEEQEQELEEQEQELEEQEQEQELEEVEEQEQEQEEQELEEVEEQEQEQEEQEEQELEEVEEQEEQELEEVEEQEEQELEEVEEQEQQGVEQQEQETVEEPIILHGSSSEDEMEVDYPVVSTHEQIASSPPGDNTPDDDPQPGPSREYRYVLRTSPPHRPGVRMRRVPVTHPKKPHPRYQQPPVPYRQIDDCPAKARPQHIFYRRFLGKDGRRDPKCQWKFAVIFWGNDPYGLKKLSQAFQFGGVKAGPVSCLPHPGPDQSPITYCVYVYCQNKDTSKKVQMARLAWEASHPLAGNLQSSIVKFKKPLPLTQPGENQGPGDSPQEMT
PKD1 inh = inhibitors of human PKD1 kinase; Q15139; PKD1 kinase fluorescence polarization assay; inhibition, % (concentration not given with the values); actives 0.056% (n = 200,000)
HDAC3 inhib = blocks human histone deacetylase 3 | actives 0.15% (n = 320,000) | recombinant HDAC3, fluorogenic peptide/trypsin coupled, fluorescence | AID 2718 | O15379 | inhibition, % at 8.3 µM; in the data active = inhibition above about 26%, passing the limit was not always enough
Pemphigus Ab inh = blocks pemphigus antibody binding to human desmoglein-3. AID 588358. binding (percent of control), % at 10 µM. P32926. actives 0.48% (n = 310,000). DSG3-coupled beads, scFv-anti-DSG3-GFP binding, flow cytometry; stronger effect = lower value;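 active = binding more than 3 SD below its plate's average and above zero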;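 note: hits lower antibody fragment binding to DSG3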
VLA-4 inh = inhibition in a human VLA-4 binding assay | P13612 | VLA-4 expressing cells, ligand binding flow cytometry | inhibition, % (about 7 µM as worked out from the volumes in the protocol) | actives 0.2% (n = 330,000) | AID 2557
GRK2 inh = human GRK2 inhibition via aptamer displacement; bead flow cytometry, FAM-aptamer displacement from GRK2; inhibition of aptamer binding, % at 10 µM; actives 0.59% (n = 330,000); AID 488847;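 active = inhibition of aptamer binding above 40%, roughly 3 SD of noise, on plates passing a quality check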;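 note: median bead fluorescence of bound FAM aptamer so fluorescent compounds give negative values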
GRK2 CP1 = confirmation of human GRK2 inhibitors displacing RNA aptamer; shares compounds with GRK2 inh; bead-bound GRK2, FAM-aptamer displacement, flow cytometry; aptamer displacement, % at 10 µM; actives 4% (n = 2,000);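 active = aptamer displacement above 40%, near three times the noise of non-fluorescent compounds, on plates passing quality checks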;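 note: negative values mostly reflect intrinsic compound fluorescence rather than true enhancement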
Aptamer quench = quenches fluorescent RNA aptamer, GRK2 hit artifact; 110 tested, under 10 active; shares compounds with GRK2 inh; Fluorescent RNA aptamer beads, quenching, flow cytometry; stronger effect = higher value; fluorescence change (kMESF span), kMESF (test concentration not listed);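 active = compounds whose bead fluorescence drops by more than 37 kMESF across the dose range, marking them as dye quenchers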
Aptamer quench SP = counter-screen for GRK2 aptamer inhibitors: fluorescent aptamer quenchers; AID 504580; fluorescence response (% of DMSO), % at 10 µM; Carboxyfluorescein RNA aptamer on beads, flow cytometry quenching; stronger effect = lower value; 2,000 tested, under 10 active; shares compounds with GRK2 inh;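 active = compounds that quench the bead-bound fluorescent RNA probe, cutting fluorescence to under half of the solvent control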;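 note: counterscreen run without GRK2 so only probe quenching by compound is measured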
GRK2 confirm 2 = confirmation of human GRK2 inhibitors binding RNA aptamer site; shares compounds with GRK2 inh; bead-bound GRK2, FAM-aptamer displacement, flow cytometry; inhibition of aptamer binding, % at 10 µM; 360 tested, under 10 active; AID 504782;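 active = inhibition of aptamer binding above 40%, about triple the noise seen with nonglowing compounds, on plates passing quality control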;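 note: negative values mostly come from compounds that fluoresce themselves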
FAM quench CP2 = counter-screen for GRK2 binding hits: quenchers of fluorescent RNA aptamer. shares compounds with GRK2 inh. carboxyfluorescein RNA aptamer beads, flow cytometry quenching; stronger effect = lower value. fluorescence response vs DMSO, % at 10 µM. 360 tested, under 10 active. AID 588494;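 active = response vs DMSO under 50%, meaning signal dropped by over half, treated as fluorescence quencher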;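 note: labelled aptamer on streptavidin beads without GRK2 as a quench counter-screen; 100% = bead fluorescence of DMSO wells and lower means quenching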
Numbers without * were called inactive; ? = inconclusive; . = no result given. Cut-off read from the data, not from the text of the source, unless noted: active = inhibition above about 50%; inactive = the rest.

SMILES	LANA-H2B inh	PKD1 inh	HDAC3 inhib	Pemphigus Ab inh	VLA-4 inh	GRK2 inh	GRK2 CP1	Aptamer quench SP	others
O=C1CSc2nc3ccccc3n21	.	-6	.	102	2	1	.	.
Cn1ncc([N+](=O)[O-])c1C(=O)Nc1ccc(C2CCCCC2)cc1	0	0	11	108	3	2	.	.
Cn1c(SCc2cccc(F)c2)nnc1-c1ccccn1	0	-8	5	103	0	58*	-2	100
CC(=O)Nc1ccc2nc(-c3cccn3C)[nH]c2c1	0	.	6	136	11	0	.	.
CCOc1ccc(OCCCC(=O)N(C)CC(=O)Nc2ccccc2Br)cc1	-2	.	1	90	4	46*	-2	106
O=C(Cn1cnc2c(nnn2Cc2ccccc2F)c1=O)OCc1ccccc1	-4	-1	0	106	1	82*	3	91
CCOC(=O)C1=C(C)NC(SCC(N)=O)=C(C#N)C1c1ccncc1 (stereo unspecified)	-1	-16	3	98	-16	0	.	.
CS(=O)(=O)N(CC(=O)N1CCN(c2ccccc2F)CC1)C1CCCCC1	2	-2	-5	99	5	3	.	.
Cc1oc(-c2ccccc2)cc1C(=O)Nc1ccc2ccccc2c1	4	6	4	104	0	98*	-3	95
Cc1nc2sccn2c(=O)c1S(=O)(=O)Nc1ccc(N2CCN(S(C)(=O)=O)CC2)cc1	-4	.	-1	.	-8	0	.	.
CN(C)CCCn1c(=S)[nH]c2ccccc2c1=O	2	-3	-7	111	2	1	.	.
COc1ccc(C(=O)NN/C(C)=C/C(=O)C(F)(F)C(F)(F)C(F)(F)F)cc1	3	1	2	106	0	5	.	.
O=C(NC(=S)NCc1ccccc1)c1ccc2c(c1)OCO2	-24	-10	0	104	0	94*	.	.	GRK2 confirm 2=-35;FAM quench CP2=100
[N-]=[N+]=NC1CC(CO)OC1n1ccc(=O)[nH]c1=O (stereo unspecified)	1	.	3	106	9	0	.	.
O=C(COC(=O)c1cc(S(=O)(=O)N2CCOCC2)ccc1F)NC1CCCCC1	.	.	.	?	-6	7	.	.
CC1=[N+]([O-])C(C)(C)C(c2ccc(Br)cc2)=[N+]1[O-]	3	-12	2	98	-14	4	.	.
CCOC(=O)C1=C(C)NC(C)=C(C(=O)OC)C1c1cccc(Cl)c1Cl (stereo unspecified)	10	6	0	.	9	0	-3	95
COc1cc(OC)cc(-c2c(-c3cccs3)c3cc(-c4cnc(OC)nc4)ccc3n2C)c1	-5	.	-3	104	25	68*	-7	105
Cc1cc(=O)n2nc(N3CCCC(C(=O)NCc4ccccc4C)C3)sc2n1 (stereo unspecified)	1	.	3	109	-4	0	-3	97
Cn1c(=O)c2c(nc(SCC(=O)NCc3ccc4c(c3)OCO4)n2Cc2ccccc2)n(C)c1=O	0	-5	-5	97	-5	53*	0	100
Cc1cc(C)n(CCC(=O)N2c3ccccc3CC2C)n1 (stereo unspecified)	-4	.	-3	109	14	2	.	.
CCNc1nc(NCC)n2c(SCC(=O)Nc3cc(OC)ccc3OC)nnc2n1	.	.	.	106	-3	0	.	.	GRK2 confirm 2=-13;FAM quench CP2=101
